Bioassay records: PubChem BioAssay, Sanford-Burnham Center for Chemical Genomics
CYP2C19 inh – inhibitors of human CYP2C19; P33261; AID 778; CYP2C19 Supersomes, luciferin-H EGE luminescence, 30 min; 96,000 tested, 21% active; inhibition, % at 5 µM;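 active = CYP2C19 inhibition above a set limit at 5 µM in the primary screen, cut at about 50% in these data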;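 also: plate controls were negative control wells for no effect and 2.5 mM tranylcypromine positive control for full effect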
Mac1 fbg enh – enhancers of human CD11b/CD18 binding to fibrinogen; P05107+P11215; AID 1499; 93,000 tested, 0.07% active; K562 CD11b/CD18 adhesion to fibrinogen, ATPlite luminescence; activation, % at 10 µM;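 active = 10 µM primary screen giving 50% or more activity, confirmed by 40% or more on retest at that dose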
CYP2C19 act – increases human CYP2C19 enzyme activity; activation factor at 5 µM; recombinant CYP2C19, luciferin-H EGE luminescence; hits give high values; 0 = fully inhibited enzyme, 1 = untreated enzyme; AID 1025; 96,000 tested, under 10 active;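 active = activation factor of at least 2 at 5 µM in the primary screen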;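 also: 0 = wells with 2.5 mM tranylcypromine and 1 = vehicle-only wells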
CYP2C9 act – increases human cytochrome P450 2C9 activity. recombinant CYP2C9, luciferin-H conversion, luminescence; hits give high values; factor 1 = untreated enzyme, 0 = blocked. activation factor at 5 µM. 96,000 tested, 1.4% active;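 active = activation factor of 2 or more for CYP2C9 at a 5 µM dose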;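 also: 0 = sulfaphenazole-blocked wells and 1 = vehicle-only wells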
Target sequence (P11712 whole entry, looked up): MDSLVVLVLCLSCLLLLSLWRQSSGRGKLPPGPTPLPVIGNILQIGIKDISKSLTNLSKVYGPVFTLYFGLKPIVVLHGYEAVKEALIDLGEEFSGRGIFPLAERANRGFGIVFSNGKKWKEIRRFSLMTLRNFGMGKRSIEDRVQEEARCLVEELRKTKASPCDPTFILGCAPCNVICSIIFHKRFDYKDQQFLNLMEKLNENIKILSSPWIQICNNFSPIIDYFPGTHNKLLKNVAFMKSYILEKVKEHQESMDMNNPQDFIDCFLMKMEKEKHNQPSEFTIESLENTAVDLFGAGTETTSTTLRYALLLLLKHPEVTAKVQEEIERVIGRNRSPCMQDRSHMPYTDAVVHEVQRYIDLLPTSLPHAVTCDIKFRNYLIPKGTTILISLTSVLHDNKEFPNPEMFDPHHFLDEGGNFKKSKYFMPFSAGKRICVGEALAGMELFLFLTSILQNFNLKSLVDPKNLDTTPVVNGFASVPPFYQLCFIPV
CYP2C9 inhib – blocks human cytochrome P450 2C9. AID 777. inhibition, % at 5 µM. P11712. CYP2C9 Supersomes, luciferin-H conversion, luminescence. 96,000 tested, 20% active;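 active = blocking of liver enzyme CYP2C9 beyond about 50% at 5 µM, limit read from the data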
Mac1 fbg inh – CD11b/CD18-fibrinogen binding inhibition; P05107+P11215; AID 1497; inhibition, % at 10 µM; K562 CD11b/CD18 adhesion to fibrinogen, ATPlite luminescence; Mn2+ added to activate the integrin; 93,000 tested, 0.54% active;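 active = primary inhibition of 50% or more at 10 µM, then 40% or more on retest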
* hit, by the source's call; · = no result given. The list is not random: actives were taken first. Their share in the collection is about 28%.

SMILES	CYP2C19 inh	Mac1 fbg enh	CYP2C19 act	CYP2C9 act	CYP2C9 inhib	Mac1 fbg inh
Cn1c(=O)c2c(nc(N/N=C/c3c(O)n(-c4ccccc4)c(=S)[nH]c3=O)n2C)n(C)c1=O	·	3	·	·	·	4
COc1cc(/C=N/NC(=O)Cn2c([N+](=O)[O-])cnc2C)ccc1OC(=O)N(C)C	-4	-2	1	1.1	-14	-12
O=CC(Cl)P(=O)(N1CCCCC1)N1CCCCC1 (stereo unspecified)	-5	-4	1	1.1	-6	-8
CN(C)c1cc(N)c2c(n1)CCC2 (tested in a mixture with another compound)	-3	5	1	1	0	-12
CC(C)Oc1ccc(C2C(C#N)=C(N)Oc3c2c(=O)oc2ccccc32)cc1 (stereo unspecified)	-4	-5	1	0.1	90*	-6
CCC(=NCc1ccc2c(c1)OCO2)c1c(O)n(C2CCCCC2)c(=O)[nH]c1=O	99*	0	0	0	100*	26
COC(=O)C1=C(N)Oc2c(c(=O)oc3ccccc23)[C@]12C(=O)N(C)c1ccccc12	68*	-2	0.3	0.3	68*	25
COc1cc(/C=N/NP(=S)(c2ccccc2)c2ccccc2)ccc1O	42	0	0.6	0.2	82*	-7
CCOc1cc(C(=O)N2CCC3(CC2)OCCO3)cc(OCC)c1OCC	25	0	0.7	0.9	14	-10
CCOP(=O)(OCC)C(NC(C)=O)C(Cl)(Cl)Cl (stereo unspecified)	14	·	0.9	0.6	38	·
COc1ccc(CN2CCCCC2c2cccnc2)cc1C (stereo unspecified)	80*	-3	0.2	0.9	15	1
Cc1ccc(-n2nc(C)c(C3C(C#N)=C(N)Oc4c3c(=O)oc3ccccc43)c2Cl)cc1 (stereo unspecified)	41	-2	0.6	0	98*	26
O=C(Cc1cccs1)N1CCC2(CC1)OCCO2	80*	4	0.2	1.1	-14	3
COc1ccc(C(=O)C(Cc2ccccc2)N(C)C)cc1 (stereo unspecified)	35	-1	0.6	1	-2	-51
CCN1CCN(Cc2ccccc2C)CC1	-2	-2	1	1.1	-14	-16
COC(=O)c1c(C)n(Cc2ccc3c(c2)OCO3)c2ccc(O)cc12	82*	0	0.2	0.2	79*	-6
O=c1[nH]c(=O)n(Cc2ccccc2)c(O)c1C=NCCCn1ccnc1	7	-2	0.9	0.4	64*	3
CCOc1cc2[nH]c(=S)n(CCCC(=O)N3CCC4(CC3)OCCO4)c(=O)c2cc1OCC	52*	-3	0.5	0.4	55*	4
Cn1c(=O)cc(SCC(=O)N2CCC3(CC2)OCCO3)c2ccccc21	16	2	0.8	2.1*	-105	9
CC(=O)Nc1ccccc1OC(=O)N(C)C	-9	0	1.1	1	0	-7
CCCC(C)C1C(C#N)=C(N)Oc2c1c(=O)oc1ccccc21 (stereo unspecified)	22	3	0.8	0.3	70*	-7
CCOC(=O)N(CC)c1ccc(C(O)(C(=O)OC)C(F)(F)F)cc1 (stereo unspecified)	64*	-2	0.4	0.7	34	-9
CCCCn1c(=O)c(C(=O)Nc2ccsc2C(=O)OC)c(O)c2ccccc21	·	51	·	·	·	-4
CCC(C)NC(=O)c1c(N)n(CCCOC)c2nc3ccccc3nc12 (stereo unspecified)	69*	5	0.3	0.1	88*	-10
Cn1c(=O)cc(OCCCC(=O)N2CCC3(CC2)OCCO3)c2ccccc21	8	-3	0.9	1	0	1
Oc1ccc(Cl)cc1CN1CCN(Cc2ccccc2)CC1	90*	-3	0.1	0.4	56*	4
O=C(COC(=O)Cc1ccccc1)Nc1ncc(Cl)cc1Cl	58*	-6	0.4	0.8	16	1
CN(C)P(=NC(=S)c1cccn1C)(N(C)C)N(C)C	-5	0	1	1.3	-25	-16
